Each structure is given as a SMILES string. The whole screen tested about 68,000 compounds, of which about 2,700 (4%) showed an effect of 50% or more. The sample as a whole holds a higher share of strong results than the screen did.

This assay concerns Plasmodium berghei. The assay is described as follows: Screen against P. berghei liver stage (PbLuc), transformed with Luciferase, at 2uM. To be noted: tested at 2 uM. The class given is functional, HepG2.
For `CCc1cccc(NC(=O)CCC(=O)N(C)Cc2nc(C)c[nH]2)c1`, the INHIBITION turned out to be -53.55%.
To `CC(NCC(=O)Nc1ccc(N2CCCCCC2)cc1)c1cccs1` (configuration not stated) belongs 23.68%; to `CNc1nccnc1C1CCN(C(C)C)CC1`, -5.95%; to `Cc1ccc2c(c1)N(C(=O)C1CCCOC1)CCC2` (configuration not stated), -13.38%.
For the compound `NC(=O)N1CCCN(CC(=O)NCCc2c(F)cccc2F)CC1`, the INHIBITION is recorded as 19.12%.
To `Cc1ccccc1C(C)NC(=O)c1ccc(=O)n(C)c1` (configuration not stated) belongs 64.9%; to `CCn1cnnc1C1CCN(C(=O)c2cc(OC)ccc2OC)CC1`, -33.61%.
For the compound `Cc1nc2n(n1)CC(NCC(=O)Nc1cc(C)on1)CC2` (configuration not stated), the INHIBITION worked out at -2.87%.
To `CCc1nccn1C1CCCN(C(=O)c2cnn3ccc(C)nc23)C1` (configuration not stated) belongs -14.3%; to `COc1ccnc(N2C[C@H]3CC[C@@H](C2)N(CC2CC2)C3)n1`, 57.41%; to `O=C(Nc1ccc2ncccc2c1)C1CC(=O)N(Cc2ccccn2)C1` (configuration not stated), -6.89%.
To `CCc1noc(C(C)N(C)CC(=O)Nc2cccc(C)c2C)n1` (configuration not stated) belongs 1.73%; to `COc1c(Cl)cc(C(=O)NCCNc2ncccn2)cc1Cl`, 21.97%.
To `Fc1cccc(CN2CCOCC3(CCN(C4CCOCC4)C3)C2)c1` (configuration not stated) belongs 30.29%.
Consider `Cn1c(N2CC[C@H](O)C2)nc2cc(C(N)=O)ccc21`, for which the INHIBITION worked out at 26.7%.
To `Cc1cc(CN2CCCC(CNC(=O)Cn3cccn3)C2)oc1C` (configuration not stated) belongs 2.9%.
To `CC(C)c1nc(CSc2nnc(-c3cccs3)n2CC(N)=O)no1` belongs 51.4%.
To `Cc1cc(C)c(CNC(=O)N(C)Cc2cccc(F)c2)c(=O)[nH]1` belongs -9.17%; to `Cc1cc(N2CCN(Cc3ccccc3)CC(O)C2)nc(N)n1` (configuration not stated), 24.44%.
With `CN(Cc1ncnn1C)c1ccnc(Cc2ccccc2)n1`, the INHIBITION stood at 26.49%.
To `COc1ccc(NC(=O)c2nc3ccccc3n(C)c2=O)cc1OC` belongs 9.85%.
To `CCOCc1cncc2c1CCN(S(=O)(=O)c1cccc(C)c1)C2` belongs 9.36%; to `CCc1nc(N)nc(N2CCCC3(CCOCC3)C2)c1C`, 39.57%; to `Cc1cc(C)nc(N2CCC(C(=O)Nc3n[nH]c(C(C)C)n3)CC2)n1`, 19.84%.
Regarding `Cn1ccc(C(=O)N2CCCC2c2cc[nH]n2)n1` (configuration not stated), the INHIBITION amounted to 16.43%.
Turning to `O=C(NC1CCCC1)[C@@H]1C[C@@H]2CCN(Cc3ccoc3)C[C@H]2O1`, the INHIBITION was 3.18%.
To `CN(CC(F)(F)F)C(=O)CN1CCC(c2cc3ccccc3[nH]2)CC1` belongs -17.18%; to `CCc1nnc2n1CCN(C(=O)C(C)Oc1ccc(C#N)cc1)C2` (configuration not stated), 10.77%.
To `CN(C)C(=O)N1C[C@H]2CN(Cc3cccc(F)c3)C(=O)[C@H]2C1` belongs 18.8%; to `O=C1CO[C@H]2CN(S(=O)(=O)c3ccccc3)C[C@H]2N1c1ccccc1`, 53.27%; to `CC(C)c1n[nH]c(C(=O)Nc2ccncc2)c1Br`, 29.37%.
With `Cc1ccc(C(=O)N2C[C@H]3CN(Cc4csc(C)n4)C[C@H]3C2)cn1` the figure was 5.38%.
As for `COc1ccc(OCc2cc(C(=O)N3CCOCC3)n[nH]2)c(Cl)c1`, the INHIBITION was 15.05%.
To `Cc1noc(C)c1CNC(=O)N(C1CC1)C(C)c1ccco1` (configuration not stated) belongs 50.91%; to `O=C(CN1C[C@@H]2CC[C@H]1CN(Cc1ccccn1)C2)NCc1cccs1`, 52.98%; to `Cc1ccccc1[C@@H]1CN(Cc2c(C)noc2C)C[C@H]1C(=O)O`, -18.65%.
In the case of `Cc1ccccc1OC1CCN(CC(=O)Nc2cn(C)nc2C)CC1`, the INHIBITION was determined as 54.75%.
With `O=C(NCCCN1CCOCC1)c1ccn(COc2ccc(Br)cc2)n1` the figure was 12.84%.
To `COCC(=O)N1CC[C@]2(O)CCN(Cc3ccsc3)C[C@@H]2C1` belongs 19.49%.
To `COc1cccnc1NC(=O)c1ccc(COCC(F)(F)F)cc1` belongs -14.46%; to `Cc1nc(-c2ccoc2)n(CC(=O)N(C)CC(C)C)c1C`, 64.82%.
For `CNC(=O)CN1CCOCC12CCN(Cc1ccncc1)CC2`, the INHIBITION is on record as 34.47%.
Take `CC(C)CC(NC(=O)CSc1ccc(F)c(Cl)c1)C(=O)O` (configuration not stated): the INHIBITION turned out to be 14.54%.
To `O=C(c1cccc(S(=O)(=O)NCCCn2cccn2)c1)N1CCOCC1` belongs 30.8%.
Regarding `CN(C)c1cc2c(nn1)CCN(C(=O)C1Cc3ccccc3S1)C2` (configuration not stated), the INHIBITION is 65.77%.
To `CC(NC(=O)CCn1cccn1)c1ccc(-n2ccnn2)cc1` (configuration not stated) belongs -33.92%; to `O=c1nc(SCc2cccnc2)c2c(n1CCO)CCCC2`, 13.46%.
With `NC(=O)N1CC2(CCNCC2)c2cc(Cl)ccc21` the figure was 6.12%; with `CCn1c(CC2CCN(S(=O)(=O)Cc3ccccc3)CC2)nn(C)c1=O`, 22.09%; with `Cc1cc2c(cc1NC(N)=O)OCO2`, 23.3%.
With `Clc1ccc2oc(C3CCN(Cc4nc(C5CC5)no4)CC3)nc2c1` the figure was 10.11%; with `O=C1C[C@H]2[C@@H](CCN2C(=O)Cc2ccccc2)N1Cc1cccnc1`, 30.4%.

The values are drawn from ChEMBL document CHEMBL4513216, “Probing the Open Global Health Chemical Diversity Library for Multistage-Active Starting Points for Next-Generation Antimalarials” (ACS Infect Dis, 2020).
